Source: PubChem BioAssay (NCI)
The panel holds about 83,000 compounds, 20% with a hit somewhere; the sample as a whole holds those more often.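 Treatment: one concentration, 48 hours, 96-well format. Scoring: percent growth, with anything below 10 considered active.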 Active and inactive are the calls of the source.

Assays:
Assay in all cases: NCI-60 one-dose screen, 48 h (100 = growth as untreated, 0 = no growth, -100 = all killed)
Conditions in all cases: 10 µM unless noted
T-47D breast = system: T-47D breast
BT-549 breast = system: BT-549 breast
MDA-MB-435 melanoma = system: MDA-MB-435 melanoma
SW-620 colon = system: SW-620 colon
MCF7 breast = system: MCF7 breast
HCT-116 colon = system: HCT-116 colon
HCC-2998 colon = system: HCC-2998 colon
KM12 colon = system: KM12 colon

Measured: growth

Cc1ccc2c(c1)C(=O)CCS2
inactive: T-47D breast 106% | BT-549 breast 101% | MDA-MB-435 melanoma 104% | SW-620 colon 97.1% | MCF7 breast 93.3% | HCT-116 colon 103% | HCC-2998 colon 99.6% | KM12 colon 108%

Nc1cc2c(cc1Br)[nH]c(=O)c1ccccc12
active: MDA-MB-435 melanoma -42.6%
inactive: T-47D breast 29.6% | BT-549 breast 65.1% | SW-620 colon 61% | MCF7 breast 15.9% | HCT-116 colon 19.2% | HCC-2998 colon 68% | KM12 colon 26.2%

COc1cc(Cn2ccc3c2-c2oncc2CC3)cc(OC)c1
active: MDA-MB-435 melanoma -37% | MCF7 breast 6.18%
inactive: T-47D breast 32.2% | BT-549 breast 32.9% | SW-620 colon 18% | HCT-116 colon 14.7% | HCC-2998 colon 61.6% | KM12 colon 24.5%

CC(C)(CNC1CCCCC1)OC(=O)c1ccccc1
inactive: T-47D breast 104% | BT-549 breast 99.7% | MDA-MB-435 melanoma 107% | SW-620 colon 110% | MCF7 breast 107% | HCT-116 colon 103% | HCC-2998 colon 111% | KM12 colon 102%

COc1ccc(C(O)(c2ccccc2)C(C(=O)O)c2ccccc2)cc1 (stereo not given)
inactive: T-47D breast 86% | BT-549 breast 94.7% | MDA-MB-435 melanoma 117% | SW-620 colon 107% | MCF7 breast 114% | HCT-116 colon 97.2% | HCC-2998 colon 102% | KM12 colon 93.9%

N=C(N)N=Nc1ccc(NN=C(N)N)c2ccccc12
inactive: T-47D breast 86.3% | BT-549 breast 81.1% | MDA-MB-435 melanoma 115% | SW-620 colon 103% | MCF7 breast 97.4% | HCT-116 colon 88.8% | HCC-2998 colon 106% | KM12 colon 109%

COc1ccc(Cn2cc3c(c2-c2ccccc2)CCc2cnoc2-3)cc1OC
inactive: T-47D breast 28.3% | BT-549 breast 45.8% | SW-620 colon 25.2% | MCF7 breast 11.4% | HCT-116 colon 22.8% | HCC-2998 colon 37.4% | KM12 colon 29.2%
active: MDA-MB-435 melanoma -33.9%

COc1ccc(OC)c(Cn2cc3c(c2-c2ccccc2)CCc2cnoc2-3)c1
active: MDA-MB-435 melanoma -17.6%
inactive: T-47D breast 32.2% | BT-549 breast 65.3% | SW-620 colon 37.4% | MCF7 breast 44.4% | HCT-116 colon 43.2% | HCC-2998 colon 85.5% | KM12 colon 33.3%

CC(C)OCC1CO1 (stereo not given)
inactive: T-47D breast 104% | BT-549 breast 106% | MDA-MB-435 melanoma 102% | SW-620 colon 96.4% | MCF7 breast 99.6% | HCT-116 colon 100% | HCC-2998 colon 120% | KM12 colon 98.3%

O=C(O)COc1ccc([N+](=O)[O-])cc1Cl
inactive: T-47D breast 86.1% | BT-549 breast 107% | MDA-MB-435 melanoma 107% | SW-620 colon 108% | MCF7 breast 102% | HCT-116 colon 105% | HCC-2998 colon 113% | KM12 colon 103%

CCN(CC)C(=O)C1(C)CCCC2(C)c3cc(OC(C)=O)ccc3CCC12 (stereo not given)
inactive: T-47D breast 71.7% | BT-549 breast 95.4% | MDA-MB-435 melanoma 72.9% | SW-620 colon 89.1% | MCF7 breast 87.9% | HCT-116 colon 84.9% | HCC-2998 colon 109% | KM12 colon 82.2%

O=c1c(N=Nc2nccs2)c(-c2ccccc2)[nH]n1-c1nc(-c2ccccc2)cs1
inactive: T-47D breast 43.7% | BT-549 breast 19% | MDA-MB-435 melanoma 26.7% | SW-620 colon 40.2% | MCF7 breast 59.1% | HCT-116 colon 26.9% | HCC-2998 colon 42.2% | KM12 colon 28.5%

CC[C@H](Nc1ncnc2nc[nH]c12)c1nc2cccc(NCc3ccc(C(=O)NO)o3)c2c(=O)n1-c1ccccc1
inactive: T-47D breast 80.8% | BT-549 breast 86% | MDA-MB-435 melanoma 105% | SW-620 colon 107% | MCF7 breast 91.4% | HCT-116 colon 96.9% | HCC-2998 colon 104% | KM12 colon 103%

COc1cc(-c2nc(/C=C3/C(=O)Nc4ccccc43)c3ccccn23)cc(OC)c1OC
inactive: T-47D breast 53.7% | BT-549 breast 94% | MDA-MB-435 melanoma 55.6% | SW-620 colon 88.7% | MCF7 breast 40.1% | HCT-116 colon 67.2% | HCC-2998 colon 78.1% | KM12 colon 47.6%

O=C(CCCC(=O)Nc1ccc(Cn2nnc3cc(Cl)c(Cl)cc32)cc1)Nc1ccc(CN2N=NC3C=C(Cl)C(Cl)=CC32)cc1 (stereo not given)
inactive: T-47D breast 49% | BT-549 breast 71.5% | MDA-MB-435 melanoma 87.8% | SW-620 colon 85.8% | MCF7 breast 66.6% | HCT-116 colon 75.1% | HCC-2998 colon 90.2% | KM12 colon 79.9%
